From the supplement of paper PMC11732987, “Enantioselective OTUD7B fragment discovery through chemoproteomics screening and high-throughput optimisation” (Communications Chemistry, 2025)
Unmarked numbers belong to inactive results.

Assays:
Test in all cases: log2 ratio of Biotin-Ahx-Ub-VS probe labelling (fragment/DMSO); higher = less target engagement (more negative = stronger competition), active = hit call of the paper (q ≤ 0.05, log2 ratio ≤ -1)
Conditions in all cases: compound concentration: 200 uM; treatment time: 3 h
UniProt O00507 = biological target: UniProt O00507
Chain of UniProt O00507 (O00507 whole entry, the tested form may be a part): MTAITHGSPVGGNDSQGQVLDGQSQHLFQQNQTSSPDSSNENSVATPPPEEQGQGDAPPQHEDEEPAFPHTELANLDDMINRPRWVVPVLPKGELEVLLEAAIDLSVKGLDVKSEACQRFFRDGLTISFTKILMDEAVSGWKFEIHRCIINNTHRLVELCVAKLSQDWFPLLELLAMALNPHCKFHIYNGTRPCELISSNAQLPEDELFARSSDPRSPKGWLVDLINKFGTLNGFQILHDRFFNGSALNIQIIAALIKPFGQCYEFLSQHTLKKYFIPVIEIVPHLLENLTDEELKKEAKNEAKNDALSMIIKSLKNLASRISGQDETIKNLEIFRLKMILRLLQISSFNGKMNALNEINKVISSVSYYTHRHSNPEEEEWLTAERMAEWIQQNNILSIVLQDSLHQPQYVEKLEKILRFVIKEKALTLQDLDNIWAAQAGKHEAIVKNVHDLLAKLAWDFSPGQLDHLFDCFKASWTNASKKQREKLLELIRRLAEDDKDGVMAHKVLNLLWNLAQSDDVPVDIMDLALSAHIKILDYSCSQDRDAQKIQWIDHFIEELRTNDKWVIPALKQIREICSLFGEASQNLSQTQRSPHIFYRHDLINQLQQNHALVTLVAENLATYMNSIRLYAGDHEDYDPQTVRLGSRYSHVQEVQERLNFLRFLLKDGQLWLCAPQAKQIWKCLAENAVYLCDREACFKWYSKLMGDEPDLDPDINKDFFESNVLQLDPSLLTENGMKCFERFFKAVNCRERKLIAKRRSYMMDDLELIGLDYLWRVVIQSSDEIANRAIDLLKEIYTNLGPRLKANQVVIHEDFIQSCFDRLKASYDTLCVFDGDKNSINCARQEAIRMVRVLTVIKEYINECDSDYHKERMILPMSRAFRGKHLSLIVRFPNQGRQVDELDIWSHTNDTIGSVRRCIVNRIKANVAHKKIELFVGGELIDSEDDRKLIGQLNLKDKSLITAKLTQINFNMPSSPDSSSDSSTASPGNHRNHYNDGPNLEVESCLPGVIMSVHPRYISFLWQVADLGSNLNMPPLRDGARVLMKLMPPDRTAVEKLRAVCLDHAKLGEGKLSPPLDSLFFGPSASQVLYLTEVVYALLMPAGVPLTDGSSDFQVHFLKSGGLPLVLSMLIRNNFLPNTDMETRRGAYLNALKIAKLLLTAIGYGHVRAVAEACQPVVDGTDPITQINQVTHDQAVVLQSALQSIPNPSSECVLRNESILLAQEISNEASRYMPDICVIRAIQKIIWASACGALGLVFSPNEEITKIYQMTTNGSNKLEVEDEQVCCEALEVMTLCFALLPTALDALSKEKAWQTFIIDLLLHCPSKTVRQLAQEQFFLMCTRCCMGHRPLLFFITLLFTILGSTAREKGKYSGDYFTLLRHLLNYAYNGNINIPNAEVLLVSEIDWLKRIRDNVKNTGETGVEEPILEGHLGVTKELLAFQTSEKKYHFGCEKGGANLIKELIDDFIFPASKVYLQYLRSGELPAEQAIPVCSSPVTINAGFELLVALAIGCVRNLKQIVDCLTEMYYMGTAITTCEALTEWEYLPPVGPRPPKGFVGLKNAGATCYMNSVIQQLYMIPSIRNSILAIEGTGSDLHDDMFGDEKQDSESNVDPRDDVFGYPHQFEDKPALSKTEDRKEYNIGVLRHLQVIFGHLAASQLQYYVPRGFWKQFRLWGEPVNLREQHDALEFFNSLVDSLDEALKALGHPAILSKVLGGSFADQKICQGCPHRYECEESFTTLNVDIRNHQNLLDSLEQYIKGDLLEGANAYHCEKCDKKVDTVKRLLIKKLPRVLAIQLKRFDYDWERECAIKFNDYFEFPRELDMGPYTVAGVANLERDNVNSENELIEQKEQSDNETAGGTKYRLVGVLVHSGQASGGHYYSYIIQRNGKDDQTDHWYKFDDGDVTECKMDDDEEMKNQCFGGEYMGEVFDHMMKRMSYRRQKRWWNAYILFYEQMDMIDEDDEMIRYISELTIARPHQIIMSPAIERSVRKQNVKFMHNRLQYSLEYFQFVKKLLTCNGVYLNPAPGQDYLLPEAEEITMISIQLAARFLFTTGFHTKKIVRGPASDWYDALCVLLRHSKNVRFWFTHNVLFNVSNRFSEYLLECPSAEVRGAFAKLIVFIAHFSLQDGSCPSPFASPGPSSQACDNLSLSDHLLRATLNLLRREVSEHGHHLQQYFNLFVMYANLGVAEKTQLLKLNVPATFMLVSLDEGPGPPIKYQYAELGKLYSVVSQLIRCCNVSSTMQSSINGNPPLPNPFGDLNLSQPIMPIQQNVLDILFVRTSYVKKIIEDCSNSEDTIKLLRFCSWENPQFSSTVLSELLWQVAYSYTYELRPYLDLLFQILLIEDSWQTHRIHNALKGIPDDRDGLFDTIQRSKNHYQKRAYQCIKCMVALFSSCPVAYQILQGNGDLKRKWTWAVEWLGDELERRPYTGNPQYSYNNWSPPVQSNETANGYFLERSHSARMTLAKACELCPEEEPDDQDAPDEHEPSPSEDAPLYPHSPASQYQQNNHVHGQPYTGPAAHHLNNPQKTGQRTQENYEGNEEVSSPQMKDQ
Outline: (§1)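 Using Biotin-Ahx-Ub-VS at 0.5 µM final for 1 h, DUBs were labelled in HEK293T lysate (495 µg per sample) that had first been treated in triplicate with fragment at 200 µM or vehicle for 3 h. NeutrAvidin enrichment, LysC and trypsin digestion and diaPASEF LC-MS/MS followed. Spectronaut label-free quantities were global-median-normalised. Values are average log2 fragment/vehicle ratios by unpaired t-test, using proteins with ≥2 unique peptides.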

UniProt P51784 = biological target: UniProt P51784
Chain of UniProt P51784 (P51784 whole entry): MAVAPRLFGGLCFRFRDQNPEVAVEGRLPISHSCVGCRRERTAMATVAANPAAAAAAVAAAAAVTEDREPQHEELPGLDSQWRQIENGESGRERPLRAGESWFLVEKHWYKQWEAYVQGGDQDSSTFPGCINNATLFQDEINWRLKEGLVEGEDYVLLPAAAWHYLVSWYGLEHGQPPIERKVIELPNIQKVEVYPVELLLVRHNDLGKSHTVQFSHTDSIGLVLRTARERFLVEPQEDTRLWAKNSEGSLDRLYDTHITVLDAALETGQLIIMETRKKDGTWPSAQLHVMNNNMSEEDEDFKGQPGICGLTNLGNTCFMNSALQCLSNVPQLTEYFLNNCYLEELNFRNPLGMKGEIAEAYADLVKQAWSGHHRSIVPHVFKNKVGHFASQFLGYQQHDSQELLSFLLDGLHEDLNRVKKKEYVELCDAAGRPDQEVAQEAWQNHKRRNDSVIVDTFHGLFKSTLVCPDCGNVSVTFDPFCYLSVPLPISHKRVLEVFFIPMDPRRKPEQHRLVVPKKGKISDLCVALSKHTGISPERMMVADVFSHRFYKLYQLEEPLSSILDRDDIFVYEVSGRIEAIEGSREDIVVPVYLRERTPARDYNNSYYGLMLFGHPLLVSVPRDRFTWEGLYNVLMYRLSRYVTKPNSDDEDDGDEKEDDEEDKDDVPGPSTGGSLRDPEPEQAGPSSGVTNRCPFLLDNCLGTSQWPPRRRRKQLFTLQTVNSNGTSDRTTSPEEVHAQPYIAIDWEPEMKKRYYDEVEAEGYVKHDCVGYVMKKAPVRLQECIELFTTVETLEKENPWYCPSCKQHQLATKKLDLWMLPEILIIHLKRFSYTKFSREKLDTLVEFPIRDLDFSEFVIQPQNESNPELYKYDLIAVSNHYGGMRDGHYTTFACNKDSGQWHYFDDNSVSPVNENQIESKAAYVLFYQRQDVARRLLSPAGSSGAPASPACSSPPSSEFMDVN
Outline: as §1

UniProt Q5T2D3 = biological target: T1, UniProt Q5T2D3
T1 sequence (whole entry): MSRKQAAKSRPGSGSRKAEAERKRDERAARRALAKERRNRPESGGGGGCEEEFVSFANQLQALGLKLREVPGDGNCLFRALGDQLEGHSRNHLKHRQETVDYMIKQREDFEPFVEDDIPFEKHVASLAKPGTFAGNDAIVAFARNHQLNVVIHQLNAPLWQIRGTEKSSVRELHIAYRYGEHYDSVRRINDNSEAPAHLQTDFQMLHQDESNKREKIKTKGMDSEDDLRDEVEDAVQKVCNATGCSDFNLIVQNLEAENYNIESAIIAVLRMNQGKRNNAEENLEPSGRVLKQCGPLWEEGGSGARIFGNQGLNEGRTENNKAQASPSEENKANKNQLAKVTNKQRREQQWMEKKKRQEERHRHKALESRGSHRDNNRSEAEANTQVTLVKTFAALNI
Outline: as §1

UniProt Q8TE49 = biological target: T2, UniProt Q8TE49
T2 sequence (whole entry): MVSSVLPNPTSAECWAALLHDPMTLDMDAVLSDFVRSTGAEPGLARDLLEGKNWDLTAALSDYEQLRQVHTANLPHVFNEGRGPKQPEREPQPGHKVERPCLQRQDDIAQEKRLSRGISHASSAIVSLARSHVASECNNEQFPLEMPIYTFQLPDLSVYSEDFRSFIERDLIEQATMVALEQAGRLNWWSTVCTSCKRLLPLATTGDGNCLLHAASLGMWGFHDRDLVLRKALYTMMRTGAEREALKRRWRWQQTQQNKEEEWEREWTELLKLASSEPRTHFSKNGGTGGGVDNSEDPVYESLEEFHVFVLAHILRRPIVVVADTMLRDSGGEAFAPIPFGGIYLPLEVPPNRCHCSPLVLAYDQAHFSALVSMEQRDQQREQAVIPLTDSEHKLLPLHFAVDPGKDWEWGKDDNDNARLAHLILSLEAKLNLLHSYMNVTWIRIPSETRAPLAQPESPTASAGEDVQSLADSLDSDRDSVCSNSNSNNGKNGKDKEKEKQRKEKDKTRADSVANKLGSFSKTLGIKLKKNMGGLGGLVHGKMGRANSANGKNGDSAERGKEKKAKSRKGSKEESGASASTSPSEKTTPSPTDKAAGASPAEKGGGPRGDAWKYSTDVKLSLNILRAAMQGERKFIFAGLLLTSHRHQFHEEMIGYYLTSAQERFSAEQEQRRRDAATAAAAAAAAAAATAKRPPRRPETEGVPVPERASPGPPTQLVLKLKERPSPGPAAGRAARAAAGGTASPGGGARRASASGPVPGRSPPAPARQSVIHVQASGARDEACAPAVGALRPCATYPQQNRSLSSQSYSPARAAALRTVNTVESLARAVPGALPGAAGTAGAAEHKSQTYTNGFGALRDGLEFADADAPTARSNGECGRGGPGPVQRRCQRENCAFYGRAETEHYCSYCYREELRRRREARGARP
Outline: as §1

UniProt Q9P2H5 = biological target: T3, UniProt Q9P2H5
T3 sequence (whole entry): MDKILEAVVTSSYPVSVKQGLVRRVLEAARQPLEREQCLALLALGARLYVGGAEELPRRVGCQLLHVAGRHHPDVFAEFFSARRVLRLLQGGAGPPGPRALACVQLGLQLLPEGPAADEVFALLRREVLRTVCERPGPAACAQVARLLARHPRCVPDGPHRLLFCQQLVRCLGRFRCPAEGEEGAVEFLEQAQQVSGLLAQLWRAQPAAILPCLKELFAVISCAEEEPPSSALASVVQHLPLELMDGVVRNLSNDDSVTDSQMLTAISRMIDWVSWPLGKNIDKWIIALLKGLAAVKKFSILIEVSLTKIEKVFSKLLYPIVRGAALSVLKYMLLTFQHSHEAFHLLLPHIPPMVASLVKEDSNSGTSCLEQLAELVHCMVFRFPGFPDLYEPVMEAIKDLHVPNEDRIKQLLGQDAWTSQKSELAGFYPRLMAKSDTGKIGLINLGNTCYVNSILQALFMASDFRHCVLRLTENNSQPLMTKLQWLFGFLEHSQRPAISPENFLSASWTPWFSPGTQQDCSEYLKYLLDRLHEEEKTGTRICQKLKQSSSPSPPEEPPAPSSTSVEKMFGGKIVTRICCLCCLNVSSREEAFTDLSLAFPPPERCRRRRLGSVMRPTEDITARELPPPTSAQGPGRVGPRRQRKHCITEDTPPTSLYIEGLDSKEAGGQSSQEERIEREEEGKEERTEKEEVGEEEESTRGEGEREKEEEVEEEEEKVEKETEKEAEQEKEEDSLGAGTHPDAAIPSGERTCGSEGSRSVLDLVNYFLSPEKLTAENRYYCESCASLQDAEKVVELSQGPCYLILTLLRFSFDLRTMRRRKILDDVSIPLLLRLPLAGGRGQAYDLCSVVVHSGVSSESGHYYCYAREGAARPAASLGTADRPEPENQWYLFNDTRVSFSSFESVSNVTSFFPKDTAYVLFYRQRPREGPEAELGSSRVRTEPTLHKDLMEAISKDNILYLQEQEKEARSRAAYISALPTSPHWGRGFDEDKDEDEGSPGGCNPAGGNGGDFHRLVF
Outline: as §1

UniProt Q9UGI0 = biological target: T4, UniProt Q9UGI0
T4 sequence (whole entry): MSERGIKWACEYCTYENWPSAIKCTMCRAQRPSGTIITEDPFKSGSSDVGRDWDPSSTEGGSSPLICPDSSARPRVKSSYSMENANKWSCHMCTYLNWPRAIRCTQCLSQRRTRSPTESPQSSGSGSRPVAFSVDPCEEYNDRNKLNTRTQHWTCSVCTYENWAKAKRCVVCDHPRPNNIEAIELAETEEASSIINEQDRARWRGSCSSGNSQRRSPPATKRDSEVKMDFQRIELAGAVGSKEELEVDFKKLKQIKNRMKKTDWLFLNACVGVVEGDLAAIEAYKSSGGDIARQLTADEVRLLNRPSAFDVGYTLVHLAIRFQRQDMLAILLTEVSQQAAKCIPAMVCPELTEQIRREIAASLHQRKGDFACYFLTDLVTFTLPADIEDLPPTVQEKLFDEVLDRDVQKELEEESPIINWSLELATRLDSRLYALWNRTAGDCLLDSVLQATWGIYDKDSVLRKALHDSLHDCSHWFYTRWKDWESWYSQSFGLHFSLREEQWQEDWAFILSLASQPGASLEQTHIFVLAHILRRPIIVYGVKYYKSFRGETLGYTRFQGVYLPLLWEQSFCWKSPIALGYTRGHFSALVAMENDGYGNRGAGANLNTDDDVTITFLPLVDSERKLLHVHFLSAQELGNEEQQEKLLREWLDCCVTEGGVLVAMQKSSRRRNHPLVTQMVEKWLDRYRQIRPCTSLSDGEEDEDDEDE
Outline: as §1

YOD1 = biological target: T5, YOD1 (UniProt Q5VVQ6)
T5 sequence (whole entry): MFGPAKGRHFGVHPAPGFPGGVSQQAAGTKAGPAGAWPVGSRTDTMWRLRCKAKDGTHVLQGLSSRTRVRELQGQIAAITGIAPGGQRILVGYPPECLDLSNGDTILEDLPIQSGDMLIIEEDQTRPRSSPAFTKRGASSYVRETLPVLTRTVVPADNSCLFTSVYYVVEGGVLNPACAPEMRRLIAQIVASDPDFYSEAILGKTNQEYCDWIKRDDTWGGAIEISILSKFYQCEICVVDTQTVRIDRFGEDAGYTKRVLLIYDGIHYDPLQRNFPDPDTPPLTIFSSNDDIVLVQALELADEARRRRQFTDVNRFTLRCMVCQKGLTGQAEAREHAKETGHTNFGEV
Outline: as §1

Row | Structure (SMILES) | log2 ratio of Biotin-Ahx-Ub-VS probe labelling (UniProt O00507) | log2 ratio of Biotin-Ahx-Ub-VS probe labelling (UniProt P51784) | log2 ratio of Biotin-Ahx-Ub-VS probe labelling (UniProt Q5T2D3) | log2 ratio of Biotin-Ahx-Ub-VS probe labelling (UniProt Q8TE49) | log2 ratio of Biotin-Ahx-Ub-VS probe labelling (UniProt Q9P2H5) | log2 ratio of Biotin-Ahx-Ub-VS probe labelling (UniProt Q9UGI0) | log2 ratio of Biotin-Ahx-Ub-VS probe labelling (YOD1)
1 | O=C(CCl)NCCC1COCCO1 (configuration not stated) | -0.31 | 0.182 | -0.163 | -0.547 | -0.0395 | -0.194 | -0.308
2 | N#Cc1ccccc1N1CCN(C(=O)CCl)CC1 | -0.534 | -0.515 | -0.687 | -1.29 (active) | -0.617 | -2.22 (active) | -0.448
3 | O=C(CCl)Nc1ccc2c(c1)OC(F)(F)O2 | -0.0305 | 0.0816 | -0.375 | -0.815 | -0.115 | -0.637 | -0.0381
4 | Cc1ncsc1CCNC(=O)CCl | 0.115 | 0.269 | -0.0368 | -0.0765 | -0.0174 | -0.0599 | 0.0977
5 | Cc1cccc(C)c1NC(=O)CCl | -0.138 | -0.081 | -0.377 | -0.358 | -0.0602 | -0.323 | -0.344
6 | O=C(CCl)N1CCC(S(=O)(=O)c2ccc(F)cc2)CC1 | 0.0377 | -0.0572 | -0.0766 | -0.856 | -0.104 | -0.887 | 0.119
7 | O=C(CCl)NCc1ccc(Cl)cc1 | 0.318 | 0.0262 | -0.0567 | -0.395 | 0.00401 | -0.0432 | 0.238
8 | O=C(CCl)N1CCN(C(=O)N2CCCCC2)CC1 | -1.18 (active) | -0.772 | -0.618 | -0.968 | -0.897 | -1.27 (active) | -0.827
9 | CNC(=O)Cn1cc(NC(=O)CCl)cn1 | -0.146 | -0.115 | -0.427 | -0.553 | -0.256 | -1.09 (active) | -0.252
10 | Cc1nc(CN2CCCN(C(=O)CCl)CC2)no1.Cl | 0.543 | 0.151 | -0.111 | 0.0982 | -0.193 | 0.143 | 0.273
11 | O=C(CCl)NCCC1=CCCCC1 | 0.347 | 0.0951 | -0.215 | -0.191 | -0.0991 | -0.159 | 0.16
